Source: PubChem BioAssay AID1942 (Johns Hopkins Ion Channel Center, 2009)
About 580 (24%) of roughly 2,400 compounds were called active. A selection follows. Unmarked numbers belong to inactive results.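 The calls were made as follows: active = activity change at or above the mean plus 3 SD of buffer wells without dofetilide, per plate; inactive = the rest.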

biological target: Potassium voltage-gated channel subfamily KQT member 2 (Rattus norvegicus) (UniProt O88943); assay: KCNQ2 potentiation in CHO cells – cell-based, FluxOR thallium flux, counter-screen for hERG block protector project, confirmation (AID 1942); settings: FluxOR thallium flux fluorescence, at 10 µM, active compounds read high;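 also: normalized value minus buffer-control mean plus three SD of buffer wells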
Sequence (O88943 whole entry, looked up): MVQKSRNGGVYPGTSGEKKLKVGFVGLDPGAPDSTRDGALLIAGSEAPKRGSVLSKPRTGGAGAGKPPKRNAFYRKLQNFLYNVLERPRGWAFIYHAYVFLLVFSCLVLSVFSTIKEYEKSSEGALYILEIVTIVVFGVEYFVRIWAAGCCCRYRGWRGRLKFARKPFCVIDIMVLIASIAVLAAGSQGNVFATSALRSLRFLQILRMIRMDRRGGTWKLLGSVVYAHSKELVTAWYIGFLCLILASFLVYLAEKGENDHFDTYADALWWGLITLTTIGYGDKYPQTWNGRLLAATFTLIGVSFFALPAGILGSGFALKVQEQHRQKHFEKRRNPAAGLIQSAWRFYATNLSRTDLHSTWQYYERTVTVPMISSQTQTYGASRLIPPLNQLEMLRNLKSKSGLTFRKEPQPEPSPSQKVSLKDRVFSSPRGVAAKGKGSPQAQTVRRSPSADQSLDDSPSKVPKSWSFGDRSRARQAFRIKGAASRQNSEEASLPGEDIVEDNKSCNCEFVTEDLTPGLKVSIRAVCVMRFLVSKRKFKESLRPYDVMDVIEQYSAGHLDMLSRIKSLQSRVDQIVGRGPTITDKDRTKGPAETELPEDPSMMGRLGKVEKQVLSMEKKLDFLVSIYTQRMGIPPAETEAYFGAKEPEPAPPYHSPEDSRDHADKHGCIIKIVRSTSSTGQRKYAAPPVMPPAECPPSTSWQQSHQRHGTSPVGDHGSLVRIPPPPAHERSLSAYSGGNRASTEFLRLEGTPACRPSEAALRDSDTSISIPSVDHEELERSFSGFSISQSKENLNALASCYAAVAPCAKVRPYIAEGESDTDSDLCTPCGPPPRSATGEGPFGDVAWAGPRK

SMILES	activity change, less the hit threshold
COc1ccccc1C(=O)NNC(=O)C(=O)Nc1cccc(Cl)c1C	131% (active)
C/C(=N\NC(=S)Nc1cccc(C)c1)c1ccco1	-13.9%
C/C(=N\NC(=O)c1ccoc1C)c1cccc2ccccc12	55% (active)
Cc1ccc(S(=O)(=O)c2nnn3c2nc(N2CCOCC2)c2ccccc23)c(C)c1	-20.7%
COc1nccnc1NS(=O)(=O)c1ccc(NC(=S)NC(=O)c2ccccc2F)cc1	-13.5%
COCCCN1C(=O)C(=O)/C(=C(/O)c2ccc(S(=O)(=O)N3CCOCC3)cc2)C1c1ccc(F)cc1 (configuration not stated)	-9.9%
CCC1(CC)Cc2ccccc2-c2[nH]c(=S)[nH]c(=O)c21	-28.1%
Cc1[nH]n(-c2ccc(Cl)cc2)c(=O)c1/C=N/c1nnc(-c2ccccc2)s1	170% (active)
O=C(NC(=S)N1CCN(C/C=C/c2ccccc2)CC1)c1ccc(Cl)nc1	7.4% (active)
Cc1ccc(NC(=O)CCC(=O)OCC(F)(F)C(F)F)cc1	-23%
O=C(CCC(=O)Nc1ccccc1)NNC(=O)c1ccco1	-23.9%
Cc1ccc(N=C2NC(=O)/C(=C/c3cccs3)S2)cc1C	-6.4%
Cc1cc(C)cc(OCc2nnc(SCC(=O)Nc3ccccc3)o2)c1	-16.8%
CC/C(=N\NC(=O)c1nnn(-c2nonc2N)c1-c1cccs1)c1ccccc1	-13.9%
N#Cc1c(NC(=O)c2cc(-n3cnnc3)ccc2Cl)sc2c1CCCC2	-10.6%
COc1ccc(-n2c(O)c(/C=C3\C=Nc4ccccc43)c(=O)[nH]c2=O)cc1	-40%
c1ccc(-c2ccc(-c3ccncn3)cc2)cc1	-16.2%
CC1(C)CC2(CCO1)C(Nc1ccccc1)=NC(=S)N2CC(N)=O (configuration not stated)	-15.8%
O=C(Cc1cccs1)Nn1c(Cc2cccs2)nc2ccccc2c1=O	54.3% (active)
O=S(=O)(Nc1ccc(O)c2ccccc12)c1ccc(F)cc1	-19.8%
Cn1c(=O)c2sc3c(c2n(CC(=O)Nc2ccccc2)c1=O)COC(C)(C)C3	-11.1%
COC(=O)Oc1ccc(/C=C/C(=O)OC(C)C)cc1OC(=O)OC	3% (active)
CCCC(=O)n1nc(-c2ccccc2)nc1N	-17.9%
Cc1ccc(C)c(NC(=S)NNC(=O)c2csc3c2CCC(C)C3)c1 (configuration not stated)	14.5% (active)

SMILES	activity change, less the hit threshold
O=[N+]([O-])c1ccc(S(=O)(=O)Nc2ccc(S(=O)(=O)N3CCCC3)cc2)cc1	-23.3%
CCC(=O)c1cc2c(C)cc(=O)oc2c(C)c1O	-12.6%
Cc1cccc(NC(=O)C(=O)NNC(=O)c2ccc(C(C)(C)C)cc2)c1	110% (active)
COc1ccc(S(=O)(=O)Nc2ccc(Cl)cn2)c(C)c1C	-12.1%
Cc1cccc(C(=O)NC(=S)N(C)C2CCCCC2)c1	18.5% (active)
Cc1oc(/N=C/c2ccc(F)cc2)c(C#N)c1C	-16.1%
COc1cc(C2c3c(n[nH]c3C)C(=O)N2c2ccc(C)cc2)ccc1O (configuration not stated)	-19.5%
Cn1ccnc1C(O)c1cccc(OCc2ccccc2)c1 (configuration not stated)	-25.3%
O=c1c(O)c(-c2cccs2)oc2ccc(Cl)cc12	111% (active)
Cc1ccc(C)c(/C=C/C(=O)c2ccccc(=O)c2O)c1	29.3% (active)
CC1c2nc3ccccc3n2C(CC(=O)NCCCN2CCOCC2)C(=O)N1Cc1ccccc1 (configuration not stated)	-19.4%
Cc1cccc(N2CCN(C(=O)Cc3c(C(=O)O)[nH]c4ccc(Cl)cc34)CC2)c1C	16.8% (active)
CSc1ccc(S(=O)(=O)N2CCC(C(=O)Nc3ccccc3C(F)(F)F)CC2)cc1	-14.7%
Cc1ccc(C(=O)CC(=O)COc2ccc(Cl)cc2C)cc1	-1.4%
CC(C1CC2CCC1C2)n1c(-c2cccs2)n[nH]c1=S (configuration not stated)	-7.9%
O=C1C=C(Nc2cccc3cccnc23)c2ccccc2C1=O	-8.1%
Cc1ccc(/C=C/C(=O)c2ccccc(=O)c2O)c(C)c1	40.1% (active)
CSCC[C@H](NC(=O)Nc1ccc(C)cc1C)C(=O)O	-12%
Cc1[nH]cnc1CSCCN	-10.5%
Cc1ccc2[nH]cc(CCNC(=O)/C=C/c3ccco3)c2c1	-22.5%
O=c1c2ccccc2nc(-c2ccccc2)n1O	-9.4%
O=C(C1CC(=O)N(c2ccc3c(c2)OCCO3)C1)N1CCCC(C(F)(F)F)C1 (configuration not stated)	-22.3%
COC(=O)c1c(NC(=O)CN2CCOCC2)sc2c1CCC(C)C2 (configuration not stated)	-9.9%
